# In PubChem BioAssay AID1159580 (chemical genetic matrix, 2015):
# Screen size: about 5,500 compounds; about 2,000 (36%) were called active. Not shown: some 18% with an inconclusive outcome. Some of the results follow. Values without a mark were called inactive. No stated cut-off is given here; in the data, active means normalized growth mostly below about 0.91 (no sharp cut-off); inconclusive means no clear call, values can overlap the other calls; inactive means mostly above about 0.92.
# Experiment: chemical genetic growth profiling, strain panel (AID 1159580);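 further: tested at 20 µM; growth read once vehicle control cultures reached saturation at 30 °C; 1 = growth at the plate median or of vehicle wells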
# Conditions: growth OD
# [1] = S. cerevisiae deletion strains, locus YHR030C, strain SLT2, stronger effect = lower value
# [2] = S. cerevisiae deletion strains, locus YJL095W, strain BCK1, stronger effect = lower value
smiles,measurement,setting,value
COc1ccc(-c2cc(=O)c3c(OC)c(OC)c(OC)cc3o2)cc1OC,normalized growth,[1],1.03
same,normalized growth,"S. cerevisiae deletion strains, locus YHR079C, strain IRE1, stronger effect = lower value",1.02
same,normalized growth,[2],0.974
same,normalized growth,"S. cerevisiae deletion strains, locus YJR066W, strain TOR1, stronger effect = lower value",0.99
same,normalized growth,"S. cerevisiae deletion strains, locus YLR113W, strain HOG1, stronger effect = lower value",0.968
same,normalized growth,"S. cerevisiae deletion strains, locus YNL183C, strain NPR1, stronger effect = lower value",0.936
same,normalized growth,"S. cerevisiae deletion strains, locus YOR231W, strain MKK1, stronger effect = lower value",1.02
same,normalized growth,"S. cerevisiae deletion strains, locus YPL256C, strain CLN2, stronger effect = lower value",1
COc1cc(O)c2c(=O)cc(-c3ccc(O)cc3)oc2c1,normalized growth,"S. cerevisiae deletion strains, locus YBR021W, strain FUR4, stronger effect = lower value",1.02
same,normalized growth,"S. cerevisiae deletion strains, locus YBR229C, strain ROT2, stronger effect = lower value",1
same,normalized growth,"S. cerevisiae deletion strains, locus YCL029C, strain bik1, stronger effect = lower value",1
same,normalized growth,"S. cerevisiae deletion strains, locus YDL035C, strain GPR1, stronger effect = lower value",1
same,normalized growth,"S. cerevisiae deletion strains, locus YDL074C, strain BRE1, stronger effect = lower value",1.01
same,normalized growth,"S. cerevisiae deletion strains, locus YDL101C, strain DUN1, stronger effect = lower value",1.02
same,normalized growth,"S. cerevisiae deletion strains, locus YDL185W, strain tfp1, stronger effect = lower value",1.02
same,normalized growth,"S. cerevisiae deletion strains, locus YDL192W, strain arf1, stronger effect = lower value",1.05
same,normalized growth,"S. cerevisiae deletion strains, locus YDR101C, strain arx1, stronger effect = lower value",1.03
same,normalized growth,"S. cerevisiae deletion strains, locus YDR162C, strain NBP2, stronger effect = lower value",1.06
same,normalized growth,"S. cerevisiae deletion strains, locus YDR318W, strain mcm21, stronger effect = lower value",1.02
same,normalized growth,"S. cerevisiae deletion strains, locus YDR388W, stronger effect = lower value",0.994
same,normalized growth,"S. cerevisiae deletion strains, locus YDR502C, strain sam2, stronger effect = lower value",1
same,normalized growth,"S. cerevisiae deletion strains, locus YEL061C, strain CIN8, stronger effect = lower value",1
same,normalized growth,"S. cerevisiae deletion strains, locus YER110C, stronger effect = lower value",1.02
same,normalized growth,"S. cerevisiae deletion strains, locus YER155C, strain BEM2, stronger effect = lower value",1.04
same,normalized growth,"S. cerevisiae deletion strains, locus YER167W, strain BCK2, stronger effect = lower value",1.02
same,normalized growth,"S. cerevisiae deletion strains, locus YGL078C, strain dbp3, stronger effect = lower value",1.03
same,normalized growth,"S. cerevisiae deletion strains, locus YGL086W, strain mad1, stronger effect = lower value",1
same,normalized growth,"S. cerevisiae deletion strains, locus YGL248W, strain PDE1, stronger effect = lower value",1.02
same,normalized growth,"S. cerevisiae deletion strains, locus YGR135W, strain pre9, stronger effect = lower value",1.04
same,normalized growth,"S. cerevisiae deletion strains, locus YGR252W, strain gcn5, stronger effect = lower value",0.949
same,normalized growth,[1],1.01
same,normalized growth,"S. cerevisiae deletion strains, locus YHR079C, strain IRE1 (second series), stronger effect = lower value",1.01
same,normalized growth,"S. cerevisiae deletion strains, locus YHR094C, strain hxt1, stronger effect = lower value",0.996
same,normalized growth,"S. cerevisiae deletion strains, locus YHR129C, strain ARP1, stronger effect = lower value",1.01
same,normalized growth,"S. cerevisiae deletion strains, locus YHR200W, strain rpn10, stronger effect = lower value",1.07
same,normalized growth,"S. cerevisiae deletion strains, locus YIL066C, strain RNR3, stronger effect = lower value",1.02
same,normalized growth,"S. cerevisiae deletion strains, locus YIL073C, strain SPO22, stronger effect = lower value",1.02
same,normalized growth,"S. cerevisiae deletion strains, locus YIL125W, strain kgd1, stronger effect = lower value",1.02
same,normalized growth,"S. cerevisiae deletion strains, locus YIR030C, strain dcg1, stronger effect = lower value",1.08 [resistant] (active)
same,normalized growth,[2],1.05
same,normalized growth,"S. cerevisiae deletion strains, locus YJL134W, strain LCB3, stronger effect = lower value",0.997
same,normalized growth,"S. cerevisiae deletion strains, locus YJL168C, strain set2, stronger effect = lower value",1
same,normalized growth,"S. cerevisiae deletion strains, locus YJL187C, strain SWE1 (second series), stronger effect = lower value",1.02
same,normalized growth,"S. cerevisiae deletion strains, locus YJR043C, strain POL32, stronger effect = lower value",1
same,normalized growth,"S. cerevisiae deletion strains, locus YJR075W, strain HOC1, stronger effect = lower value",1
same,normalized growth,"S. cerevisiae deletion strains, locus YKL009W, strain mrt4, stronger effect = lower value",0.981
same,normalized growth,"S. cerevisiae deletion strains, locus YKL068W, stronger effect = lower value",1
same,normalized growth,"S. cerevisiae deletion strains, locus YKL085W, strain MDH1 (second series), stronger effect = lower value",0.994
same,normalized growth,"S. cerevisiae deletion strains, locus YKL085W, strain MDH1, stronger effect = lower value",0.994
same,normalized growth,"S. cerevisiae deletion strains, locus YKR001C, strain vps1, stronger effect = lower value",1.01
same,normalized growth,"S. cerevisiae deletion strains, locus YLR039C, strain RIC1, stronger effect = lower value",1.07
same,normalized growth,"S. cerevisiae deletion strains, locus YLR058C, strain SHM2, stronger effect = lower value",1.01
same,normalized growth,"S. cerevisiae deletion strains, locus YLR102C, strain apc9, stronger effect = lower value",1.04
same,normalized growth,"S. cerevisiae deletion strains, locus YLR262C, strain YPT6, stronger effect = lower value",1.07
same,normalized growth,"S. cerevisiae deletion strains, locus YLR268W, strain sec22, stronger effect = lower value",1.01
same,normalized growth,"S. cerevisiae deletion strains, locus YLR330W, strain CHS5, stronger effect = lower value",0.997
same,normalized growth,"S. cerevisiae deletion strains, locus YLR342W, strain FKS1 (second series), stronger effect = lower value",1.01
same,normalized growth,"S. cerevisiae deletion strains, locus YLR371W, strain rom2, stronger effect = lower value",1.03
same,normalized growth,"S. cerevisiae deletion strains, locus YLR418C, strain cdc73, stronger effect = lower value",0.998
same,normalized growth,"S. cerevisiae deletion strains, locus YML016C, strain PPZ1, stronger effect = lower value",0.994
same,normalized growth,"S. cerevisiae deletion strains, locus YML032C, strain rad52, stronger effect = lower value",0.996
same,normalized growth,"S. cerevisiae deletion strains, locus YML124C, strain tub3, stronger effect = lower value",1.02
same,normalized growth,"S. cerevisiae deletion strains, locus YMR078C, strain ctf18, stronger effect = lower value",1.02
same,normalized growth,"S. cerevisiae deletion strains, locus YMR223W, strain ubp8, stronger effect = lower value",1.04
same,normalized growth,"S. cerevisiae deletion strains, locus YMR307W, strain GAS1, stronger effect = lower value",0.907
same,normalized growth,"S. cerevisiae deletion strains, locus YNL067W, strain RPL9B, stronger effect = lower value",1.03
same,normalized growth,"S. cerevisiae deletion strains, locus YNL233W, strain BNI4, stronger effect = lower value",1.02
same,normalized growth,"S. cerevisiae deletion strains, locus YNL250W, strain rad50, stronger effect = lower value",1.02
same,normalized growth,"S. cerevisiae deletion strains, locus YNL271C, strain bni1, stronger effect = lower value",1.04
same,normalized growth,"S. cerevisiae deletion strains, locus YNL298W, strain CLA4, stronger effect = lower value",0.963
same,normalized growth,"S. cerevisiae deletion strains, locus YNL307C, strain MCK1, stronger effect = lower value",0.994
same,normalized growth,"S. cerevisiae deletion strains, locus YNR052C, strain pop2, stronger effect = lower value",1.01
same,normalized growth,"S. cerevisiae deletion strains, locus YOL006C, strain TOP1, stronger effect = lower value",1.04
same,normalized growth,"S. cerevisiae deletion strains, locus YOL012C, strain htz1",0.814
same,normalized growth,"S. cerevisiae deletion strains, locus YOL147C, strain pex11, stronger effect = lower value",1.02
same,normalized growth,"S. cerevisiae deletion strains, locus YOR061W, strain CKA2, stronger effect = lower value",1
same,normalized growth,"S. cerevisiae deletion strains, locus YOR069W, strain VPS5, stronger effect = lower value",0.999
same,normalized growth,"S. cerevisiae deletion strains, locus YOR136W, strain idh2, stronger effect = lower value",0.993
same,normalized growth,"S. cerevisiae deletion strains, locus YOR144C, strain elg1, stronger effect = lower value",1.04
same,normalized growth,"S. cerevisiae deletion strains, locus YOR184W, strain ser1, stronger effect = lower value",1.07
same,normalized growth,"S. cerevisiae deletion strains, locus YOR316C, strain cot1, stronger effect = lower value",1.02
same,normalized growth,"S. cerevisiae deletion strains, locus YPL055C, strain LGE1, stronger effect = lower value",1.02
same,normalized growth,"S. cerevisiae deletion strains, locus YPR119W, strain clb2, stronger effect = lower value",1.01
same,normalized growth,"S. cerevisiae deletion strains, locus YPR141C, strain kar3, stronger effect = lower value",1.08
same,normalized growth,"S. cerevisiae deletion strains, locus YPR163C, strain tif3, stronger effect = lower value",0.996
same,normalized growth,"S. cerevisiae deletion strains, locus YPR167C, strain met16, stronger effect = lower value",1.02
same,normalized growth,"S. cerevisiae deletion strains, strain wtn01, stronger effect = lower value",1.02
same,normalized growth,"S. cerevisiae strains, strain wild type, stronger effect = lower value",1.01
